{"source": "PubChem BioAssay AID463193", "about": "(University of Pittsburgh Molecular Library Screening Center, 2010)", "note": "Out of some 190,000 compounds screened, about 1,900 (1%) were called active. This is one part of a sample in which actives are shown more often than they occur.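 The calls were made as follows: active = percentage of spot-positive cells more than 3 SD above its plate mean, without a fluorescence outlier flag or 80% toxicity; inconclusive = no clear call, values can overlap the other calls; inactive = the rest.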", "data": [{"test": "GFP-LC3 puncta formation changes – imaging, high-content, MEF GFP-LC3, primary screen (AID 463193);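 as to % cells with GFP-LC3 spots: spot-positive cell cutoff set from DMSO-treated cells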;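 as to toxicity: cell loss after 18 h compound exposure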", "conditions": "autophagy, at 10 µM; % cells with GFP-LC3 spots: stronger effect = higher value; toxicity: measured here: cell loss, nuclei count", "units": {"toxicity": "%"}, "values": [{"smiles": "CCSc1nc(C)nc2c1oc1ccccc12", "% cells with GFP-LC3 spots": "7.02% (inactive)", "toxicity": 8.62}, {"smiles": "C=CCn1c(CCNC(=O)c2ccccc2F)nnc1SCC(=O)Nc1ccc(OC)cc1", "% cells with GFP-LC3 spots": "1.65% (inactive)", "toxicity": 10.4}, {"smiles": "COc1ccc(CCc2nnc(CCC(=O)NCc3cnn(-c4ccccc4C)c3)o2)cc1", "% cells with GFP-LC3 spots": "10.6% (inactive)", "toxicity": -18.2}, {"smiles": "C/C(=N\\NC(=O)c1ccc(NS(=O)(=O)c2cccs2)cc1)c1ccc2ccccc2c1", "% cells with GFP-LC3 spots": "20.7% (inactive)", "toxicity": -14.3}, {"smiles": "CCc1nnc(NS(=O)(=O)c2ccc(NC(=S)NC(=O)/C=C/c3cccs3)cc2)s1", "% cells with GFP-LC3 spots": "5.75% (active)", "toxicity": 7.01}, {"smiles": "CN(C)c1ccc(NC(=O)CSc2n[nH]c(-c3ccco3)n2)cc1", "% cells with GFP-LC3 spots": "5.18% (inactive)", "toxicity": -4.21}, {"smiles": "O=C(Cn1cnc2c(nnn2Cc2ccc(F)cc2)c1=O)NCc1ccc2c(c1)OCO2", "% cells with GFP-LC3 spots": "2.36% (inactive)", "toxicity": -2.24}, {"smiles": "CCCC(=O)NC(=S)Nc1ccc(CN2CCOCC2)cc1", "% cells with GFP-LC3 spots": "10.3% (inactive)", "toxicity": -3.3}, {"smiles": "COc1ccccc1C1CC(=O)n2c(nc(-c3ccccc3)c2-c2ccccc2)S1", "note": "(stereo unspecified)", "% cells with GFP-LC3 spots": "3.32% (inactive)", "toxicity": 1.28}, {"smiles": "CCOc1ccccc1/C=c1\\sc2nc(-c3ccco3)nn2c1=O", "% cells with GFP-LC3 spots": "23.9% (active)", "toxicity": -24.1}, {"smiles": "Cc1nc(Nc2ccc3c(c2)OCCO3)c2nnn(Cc3ccccc3Cl)c2n1", "% cells with GFP-LC3 spots": "8.6% (inactive)", "toxicity": 4.03}, {"smiles": "COc1ccc(CN2CCCC(C(=O)c3ccc(Cl)cc3)C2)cc1Cn1cncn1", "note": "(stereo unspecified)", "% cells with GFP-LC3 spots": "0.149% (inactive)", "toxicity": -9.01}, {"smiles": "CCCc1[nH]nc2c1C(C1CC=CCC1)C(C#N)=C(N)O2", "note": "(stereo unspecified)", "% cells with GFP-LC3 spots": "8.01% (inactive)", "toxicity": 13}, {"smiles": "CSc1nc2ccccc2cc1/C=C(\\C#N)c1ccc(Cl)cc1Cl", "% cells with GFP-LC3 spots": "26.9% (active)", "toxicity": 3.92}, {"smiles": "O=C(CSc1nnc(-c2ccncc2)n1-c1ccc(Cl)cc1)Nc1ccc(C(=O)O)cc1", "% cells with GFP-LC3 spots": "1.88% (inactive)", "toxicity": -0.961}, {"smiles": "Cc1nn(CC(=O)Nc2ccc(C#N)cc2)c(C)c1[N+](=O)[O-]", "% cells with GFP-LC3 spots": "2.1% (inactive)", "toxicity": 9.5}, {"smiles": "Cn1c(C(=O)NCCCN2CCN(c3cccc(Cl)c3)CC2)cc2c(=O)n(C)c3ccccc3c21", "% cells with GFP-LC3 spots": "6.58% (inactive)", "toxicity": 2.89}, {"smiles": "CCCOc1ccc(NC(=O)C2CCCNC2=O)cc1", "note": "(stereo unspecified)", "% cells with GFP-LC3 spots": "12.2% (inactive)", "toxicity": -1.43}, {"smiles": "O=C(CSc1nc2ccccc2[nH]1)c1cccs1", "% cells with GFP-LC3 spots": "0.463% (inactive)", "toxicity": 5.37}, {"smiles": "O=C(Nc1ccccc1C(=O)N1CCCCCC1)c1ccccc1Cl", "% cells with GFP-LC3 spots": "43.8% (active)", "toxicity": -8.81}, {"smiles": "Cc1cccn2c(=O)c(/C=C3\\SC(=S)N(CC(C)C)C3=O)c(NCCCOC(C)C)nc12", "% cells with GFP-LC3 spots": "83.5% (active)", "toxicity": 1.08}, {"smiles": "Cc1ccc(C(=O)/C=C/Nc2ccc(S(=O)(=O)Nc3onc(C)c3C)cc2)cc1", "% cells with GFP-LC3 spots": "2.91% (inactive)", "toxicity": 14.6}, {"smiles": "O=C(CCn1c(=O)[nH]c2ccccc2c1=O)NCCCN1CCN(c2cccc(Cl)c2)CC1", "% cells with GFP-LC3 spots": "7.4% (inactive)", "toxicity": 9.47}, {"smiles": "Fc1cccc2ncnc(OCc3ccccc3)c12", "% cells with GFP-LC3 spots": "3.59% (inactive)", "toxicity": -3.11}, {"smiles": "C=C1c2cc(CC)ccc2NC(=O)N1c1ccc(C)cc1", "% cells with GFP-LC3 spots": "1.08% (inactive)", "toxicity": -2.35}, {"smiles": "CSc1nc2ccccc2c(=O)n1Cc1ccc(F)cc1", "% cells with GFP-LC3 spots": "35.2% (active)", "toxicity": 0.835}, {"smiles": "O=C(c1cccc(C(=O)N2CCN(c3ccc(F)cc3)CC2)c1)N1CCN(c2ccc(F)cc2)CC1", "% cells with GFP-LC3 spots": "13% (inactive)", "toxicity": -26}, {"smiles": "CCCCCC1CCC(c2nnc(SCC(C)=O)o2)CC1", "note": "(stereo unspecified)", "% cells with GFP-LC3 spots": "10.7% (active)", "toxicity": -6.19}, {"smiles": "O=C(OCC(=O)N1CCN(C(=O)c2ccco2)CC1)c1ccccc1Cc1ccccc1", "% cells with GFP-LC3 spots": "7.07% (inactive)", "toxicity": 4.3}, {"smiles": "Cn1c(=O)c([N+](=O)[O-])c(Oc2ccccc2)c2ccccc21", "% cells with GFP-LC3 spots": "0.277% (inactive)", "toxicity": -4.02}, {"smiles": "CCn1c(O)c(N=NC(=O)c2cccc(S(=O)(=O)N3CCCCC3)c2)c2ccccc21", "% cells with GFP-LC3 spots": "17.3% (inactive)", "toxicity": 3.19}, {"smiles": "CCOC(=O)C1CCCN(C(=O)c2cncc(Br)c2)C1", "note": "(stereo unspecified)", "% cells with GFP-LC3 spots": "9.51% (inactive)", "toxicity": 4.79}, {"smiles": "CC/C(=N/Nc1ccccc1)c1cnnc(SC)n1", "% cells with GFP-LC3 spots": "1.72% (inactive)", "toxicity": -12.6}, {"smiles": "CCN(CC)CCCNC(=O)c1ccc2c(=O)n(Cc3ccc4c(c3)OCO4)c(=S)[nH]c2c1", "% cells with GFP-LC3 spots": "0.744% (inactive)", "toxicity": 5.92}, {"smiles": "Cc1ccc(Nc2nnc(SCc3ccccc3)s2)cc1", "% cells with GFP-LC3 spots": "12.4% (inactive)", "toxicity": -2.65}, {"smiles": "COc1ccc(CC(=O)Nc2ccc(C(=O)NC(C)(C)C)cc2)cc1", "% cells with GFP-LC3 spots": "6.06% (inactive)", "toxicity": -0.0115}, {"smiles": "CCCCn1c(N)c(N2CCOCC2)c(=O)n(CC(=O)NCCc2ccccc2)c1=O", "% cells with GFP-LC3 spots": "1.7% (inactive)", "toxicity": 10.6}, {"smiles": "CCc1ccc2c(c1)cc(CN(C(=S)Nc1ccccc1Cl)C1CC1)c1nnnn12", "% cells with GFP-LC3 spots": "19.7% (active)", "toxicity": 11.8}, {"smiles": "Cc1ccc(SC(C)C(=O)NCc2ccc(F)cc2)cc1", "note": "(stereo unspecified)", "% cells with GFP-LC3 spots": "0.143% (inactive)", "toxicity": -15}, {"smiles": "Cc1ccc(N2CCN(S(=O)(=O)N(C)C)CC2)cc1Cl", "% cells with GFP-LC3 spots": "10.8% (inactive)", "toxicity": 7.23}, {"smiles": "O=C(CCN1C(=O)C2C3C=CC(C3)C2C1=O)Oc1ccc2ccccc2c1", "note": "(stereo unspecified)", "% cells with GFP-LC3 spots": "11.3% (inactive)", "toxicity": 19.4}, {"smiles": "O=C(c1cccc([N+](=O)[O-])c1)N1CCN(C(=O)c2ccco2)CC1", "% cells with GFP-LC3 spots": "0.295% (inactive)", "toxicity": 7.8}, {"smiles": "COc1cccc2cc(S(=O)(=O)c3ccc(C)cc3)/c(=N/NS(=O)(=O)c3ccc(C)cc3)oc12", "% cells with GFP-LC3 spots": "5.62% (inactive)", "toxicity": 3.69}]}]}
